“And” between values parts separate entries of the source, which are not always exact repeats. Equal entries are not always repeated. Records with an inconclusive call do not appear. A call without a number means that no potency is given here. Where a structure was tested more than once in an assay, its records may differ in their call. The source made the active and inactive calls. The call rests on the fitted dose curve; in most records, active means well fitted inhibition curve with a large enough effect in the repeat runs; inconclusive means weak or mixed curves; inactive means flat fitted curve, though single readings scatter.
Each molecule was assayed against Voltage-gated inwardly rectifying potassium channel KCNH2 (Homo sapiens) (UniProt Q12809) (assay: Human Ether-a-go-go-Related Gene (hERG) channel small molecule antagonists: fluorescence cell-based qHTS assay (AID 1671200; further: nearly all actives have a fitted effect of over 50% in size)). Conditions: hERG-U2OS cells, FluxOR thallium flux fluorescence; series mostly up to 76.8 µM.
Sequence of Voltage-gated inwardly rectifying potassium channel KCNH2 (Homo sapiens) (Q12809 whole entry, looked up): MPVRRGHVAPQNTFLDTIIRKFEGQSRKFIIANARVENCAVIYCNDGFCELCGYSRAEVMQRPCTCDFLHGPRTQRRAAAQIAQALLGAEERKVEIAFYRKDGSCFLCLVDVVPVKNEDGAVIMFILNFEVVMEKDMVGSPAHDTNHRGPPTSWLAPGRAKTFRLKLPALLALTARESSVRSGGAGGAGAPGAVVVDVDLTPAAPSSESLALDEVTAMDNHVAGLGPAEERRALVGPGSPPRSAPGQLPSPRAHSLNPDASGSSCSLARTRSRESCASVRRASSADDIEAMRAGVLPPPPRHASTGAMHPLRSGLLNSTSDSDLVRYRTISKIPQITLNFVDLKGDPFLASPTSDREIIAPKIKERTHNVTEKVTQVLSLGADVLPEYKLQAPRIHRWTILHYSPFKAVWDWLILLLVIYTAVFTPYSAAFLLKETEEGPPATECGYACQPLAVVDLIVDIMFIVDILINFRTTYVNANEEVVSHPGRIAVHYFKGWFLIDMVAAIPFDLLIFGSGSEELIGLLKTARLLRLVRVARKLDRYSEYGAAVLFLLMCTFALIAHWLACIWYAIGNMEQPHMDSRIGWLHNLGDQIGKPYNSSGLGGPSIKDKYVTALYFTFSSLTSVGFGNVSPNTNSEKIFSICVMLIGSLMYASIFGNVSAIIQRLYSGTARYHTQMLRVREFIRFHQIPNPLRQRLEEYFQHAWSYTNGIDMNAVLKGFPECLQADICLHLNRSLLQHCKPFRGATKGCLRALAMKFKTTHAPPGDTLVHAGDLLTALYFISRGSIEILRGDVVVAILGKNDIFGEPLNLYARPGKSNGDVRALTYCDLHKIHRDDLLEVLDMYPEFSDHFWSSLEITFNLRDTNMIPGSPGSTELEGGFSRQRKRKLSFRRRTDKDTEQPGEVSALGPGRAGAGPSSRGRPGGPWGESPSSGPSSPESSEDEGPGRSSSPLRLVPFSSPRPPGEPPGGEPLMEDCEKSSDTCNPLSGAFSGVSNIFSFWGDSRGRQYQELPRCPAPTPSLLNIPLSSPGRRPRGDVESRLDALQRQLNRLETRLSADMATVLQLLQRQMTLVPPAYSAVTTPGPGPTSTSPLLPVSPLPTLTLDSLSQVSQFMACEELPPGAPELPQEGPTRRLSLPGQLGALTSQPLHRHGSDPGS
From the text: National Center for Advancing Translational Sciences [NCATS]
U.S. Environmental Protection Agency [EPA]
National Institutes of Environmental Health Sciences [NIEHS]
National Toxicology Program [NTP]
U.S. Food and Drug Administration [FDA]
Mutations in the hERG channel cause Long QT (LQT) syndrome. LQT syndrome is a cardiac disorder which can cause ventricle arrhythmia and sudden death. Additionally, compounds which block the hERG channel can cause acquired LQT syndrome. Several FDA approved drugs have been removed from the market due to their hERG blocking activity. A cell-based hERG channel inhibition assay can be used to screen chemical compounds that inhibit hERG channel. This assay measures hERG channel activity using thallium ions as surrogate ions to measure potassium into the cells.
Tox21 Assay Protocol Summary:
hERG-U2OS cells were resuspended in culture medium and dispensed into 1536-well, black wall/clear-bottom plates at 1000cells/well/3uL using a Multidrop Combi dispenser (Thermo Fisher, Waltham, MA). After plates were incubated at 37 C overnight, 3 uL of Loading Buffer provided by FluxOR II Potassium Ion Channel Assay kit (Thermo, Carlsbad, CA) was added to each well. The assay plates were then incubated at room temperature in the dark for 1h. […] After the assay plates were incubated at room temperature for 10 min, 1 uL of Stimulus Buffer provided by FluxOR II Potassium Ion Channel Assay kit was added into each well and fluorescence intensity (480nm excitation/540nm emission) was continuously measured for 2 min at 1 second intervals using a Functional Drug Screening System (FDSS) 7000EX kinetic plate reader (Hamamatsu, Japan).
With `CNC` the Potency was “inactive”. In the case of `CCC(=O)C(CC(C)N(C)C)(c1ccccc1)c1ccccc1` (stereo not given), the Potency is reported as 43.8 µM (active). In the case of `CCCn1cc[n+](C)c1`, the Potency is reported as “inactive”. For `COP(=O)(OC)C(O)C(Cl)(Cl)Cl` (stereo not given), the Potency was “inactive”. For `Oc1cccc2cccnc12`, the Potency was “inactive”. For `O=C(O)COc1ccc(Cl)cc1Cl`, the Potency was “inactive”. In the case of `Cc1cc(Cl)ccc1N`, the Potency is reported as “inactive”. With `O=C(O)c1nc(Cl)ccc1Cl` the Potency was “inactive”. With `CCCCn1cc[n+](C)c1` the Potency was “inactive”. For `CCCCCCCCCCCCOS(=O)(=O)O`, the Potency was “inactive”. For `O=c1[nH]c(=O)n(Cl)c(=O)n1Cl`, the Potency was “inactive”. For `CCCCCCCCCCCC(=O)O`, the Potency was “inactive”. In the case of `Oc1ccccc1-c1ccccc1`, the Potency is reported as “inactive”. For `CCNc1nc(Cl)nc(NCC)n1`, the Potency was “inactive”. `O=[N+]([O-])O` was tested, and the Potency was “inactive”. `CCCCn1cc[n+](C)c1C` was tested, and the Potency was “inactive”. With `CCn1cc[n+](C)c1C` the Potency was “inactive”. With `Nc1ccccc1` the Potency was “inactive”. For `O=C(O)CCl`, the Potency was “inactive”. With `O=C(O)C(Cl)(Cl)Cl` the Potency was “inactive”. `C[C@]12CCC(=O)C=C1CC[C@@H]1[C@@H]2CC[C@]2(C)C(=O)CC[C@@H]12` was tested, and the Potency was “inactive”. With `C1CCC(NC2CCCCC2)CC1` the Potency was “inactive”. `CCCCCC[n+]1ccccc1` was tested, and the Potency was “inactive”. `N#CS` was tested, and the Potency was “inactive”. In the case of `Cc1cc(-c2ccc(N)c(C)c2)ccc1N`, the Potency is reported as “inactive”. `Cc1cc(Cl)ccc1OCC(=O)O` was tested, and the Potency was “inactive”. For `CCCC[n+]1ccccc1`, the Potency was “inactive”. With `CCCC[n+]1cccc(C)c1` the Potency was “inactive”. With `CCCC[N+]1(C)CCCC1` the Potency was “inactive”. `O=S(=O)(O)O` was tested, and the Potency was “inactive”. With `Nc1ccc(Cl)cc1` the Potency was “inactive”. `COCC(=O)N(c1c(C)cccc1C)C(C)C(=O)OC` (stereo not given) was tested, and the Potency was “inactive”. For `CCOP(=S)(OCC)Oc1ccc2c(C)c(Cl)c(=O)oc2c1`, the Potency was 22.1 µM (active) and inactive. With `O=C(O)C(Cl)Cl` the Potency was “inactive”. With `Nc1ccc(-c2ccc(N)c(Cl)c2)cc1Cl` the Potency was “inactive”. With `CCCC[N+]1(C)CCCCC1` the Potency was “inactive”. With `CCCCCCCCCCCCCC[P+](CCCCCC)(CCCCCC)CCCCCC` the Potency was 552 nM (active) and 349 nM (active) and 691 nM (active). For `Nc1ccc(-c2ccc(N)cc2)cc1`, the Potency was “inactive”. `O=C(O)c1ccccc1O` was tested, and the Potency was “inactive”. `CC(Cl)(Cl)C(=O)O` was tested, and the Potency was “inactive”.

Reference: PubChem BioAssay (Tox21)
Potency means the concentration at half of the fitted maximal effect.
